This note sets out measurements from article PMC7862700, “An all-to-all approach to the identification of sequence-specific readers for epigenetic DNA modifications on cytosine”.

Assay in all cases: DAPPL (digital affinity profiling via proximity ligation, sequencing); 10 mM Tris-HCl pH 7.5, 50 mM NaCl, 1 mM DTT, 4% glycerol, room temperature, 30 min; GST-TFs on glutathione beads, 16-mer random dsDNA library, 0.1% formaldehyde crosslink after washing; high values mean tight binding
Assay [1] deals with T1, FEV (Homo sapiens, UniProt Q99581 1-238).
T1 sequence: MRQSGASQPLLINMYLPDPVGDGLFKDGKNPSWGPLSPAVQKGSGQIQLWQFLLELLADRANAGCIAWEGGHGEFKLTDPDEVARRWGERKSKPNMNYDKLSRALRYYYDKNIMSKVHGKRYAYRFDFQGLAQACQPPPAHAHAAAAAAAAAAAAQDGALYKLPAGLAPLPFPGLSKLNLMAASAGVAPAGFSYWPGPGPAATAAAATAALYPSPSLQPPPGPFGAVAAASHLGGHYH
The conditions noted are these: protein: recombinant; tags: N-terminal GST; dsDNA, one strand shown. Put shortly:
(§1)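 Yeast served to express human transcription factors as GST fusions, which were then captured on glutathione beads and labelled with DNA barcodes. Pooled with a tag-only sample, they were incubated with 200 nmole of a 16-mer random double-stranded DNA library for 30 min at room temperature in Tris/NaCl/DTT/glycerol buffer, washed, crosslinked with 0.1% formaldehyde, ligated by proximity, amplified by PCR and sequenced. Dividing each hexamer's read frequency for a factor by its frequency for the tag-only sample gives the binding signal.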

In assay [2] the target is ETV5 (Homo sapiens, UniProt P41161 1-510). The conditions noted are these: protein: recombinant; tags: N-terminal GST; dsDNA, one strand shown. In short, it runs like this: as §1
Chain of ETV5 (P41161 whole entry): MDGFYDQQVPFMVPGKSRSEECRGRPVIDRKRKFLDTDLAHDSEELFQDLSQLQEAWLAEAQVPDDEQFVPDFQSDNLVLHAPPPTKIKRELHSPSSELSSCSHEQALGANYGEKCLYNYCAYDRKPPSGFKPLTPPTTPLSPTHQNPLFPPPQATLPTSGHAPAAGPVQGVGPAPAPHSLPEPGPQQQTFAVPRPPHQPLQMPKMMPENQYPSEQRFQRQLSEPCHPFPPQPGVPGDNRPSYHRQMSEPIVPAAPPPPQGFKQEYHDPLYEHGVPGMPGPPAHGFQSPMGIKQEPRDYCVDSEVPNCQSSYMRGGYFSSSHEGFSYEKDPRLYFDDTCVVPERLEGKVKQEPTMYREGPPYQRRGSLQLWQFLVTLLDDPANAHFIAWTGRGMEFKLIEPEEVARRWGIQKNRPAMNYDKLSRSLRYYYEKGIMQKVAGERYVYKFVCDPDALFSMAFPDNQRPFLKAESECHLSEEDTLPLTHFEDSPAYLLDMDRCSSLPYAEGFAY
Assay [3] has as its target HSF1 (Homo sapiens, UniProt Q00613 1-529). The conditions noted are these: protein: recombinant; tags: N-terminal GST; chain copies: 3; dsDNA, one strand shown. In short, it runs like this: as §1
In assay [4] the target is T2, SPIC (Homo sapiens, UniProt Q8N5J4 1-248).
T2 sequence: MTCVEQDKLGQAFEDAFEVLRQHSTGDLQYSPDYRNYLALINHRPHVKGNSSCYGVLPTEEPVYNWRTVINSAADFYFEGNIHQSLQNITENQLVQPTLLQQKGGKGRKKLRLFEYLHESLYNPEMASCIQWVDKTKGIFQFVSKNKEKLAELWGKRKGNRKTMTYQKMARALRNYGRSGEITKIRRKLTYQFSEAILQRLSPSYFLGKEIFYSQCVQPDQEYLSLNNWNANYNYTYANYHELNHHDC
The conditions noted are these: protein: recombinant; tags: N-terminal GST; dsDNA, one strand shown. In short, it runs like this: as §1

Assay [5] concerns the target ELF4 (Homo sapiens, UniProt Q99607 1-663). The conditions noted are these: protein: recombinant; tags: N-terminal GST; dsDNA, one strand shown. In short, it runs like this: as §1
Assay [6] has as its target T3, ELK4 (Homo sapiens, UniProt P28324-2 1-405).
T3 sequence: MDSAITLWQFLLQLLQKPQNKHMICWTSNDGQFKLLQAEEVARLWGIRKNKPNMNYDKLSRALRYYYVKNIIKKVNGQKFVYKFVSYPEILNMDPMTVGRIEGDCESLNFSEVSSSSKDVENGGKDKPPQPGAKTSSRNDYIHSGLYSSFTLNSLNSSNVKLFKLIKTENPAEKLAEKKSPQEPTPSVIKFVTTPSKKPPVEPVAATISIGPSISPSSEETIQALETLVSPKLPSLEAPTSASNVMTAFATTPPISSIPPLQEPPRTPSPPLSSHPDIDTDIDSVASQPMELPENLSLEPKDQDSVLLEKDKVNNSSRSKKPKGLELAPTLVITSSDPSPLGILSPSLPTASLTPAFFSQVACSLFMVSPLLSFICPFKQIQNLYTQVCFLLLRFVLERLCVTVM
The conditions noted are these: protein: recombinant; tags: N-terminal GST; dsDNA, one strand shown. In short, it runs like this: as §1

The target of assay [7] is T4, ETV2 (Homo sapiens, UniProt O00321 1-342).
T4 sequence: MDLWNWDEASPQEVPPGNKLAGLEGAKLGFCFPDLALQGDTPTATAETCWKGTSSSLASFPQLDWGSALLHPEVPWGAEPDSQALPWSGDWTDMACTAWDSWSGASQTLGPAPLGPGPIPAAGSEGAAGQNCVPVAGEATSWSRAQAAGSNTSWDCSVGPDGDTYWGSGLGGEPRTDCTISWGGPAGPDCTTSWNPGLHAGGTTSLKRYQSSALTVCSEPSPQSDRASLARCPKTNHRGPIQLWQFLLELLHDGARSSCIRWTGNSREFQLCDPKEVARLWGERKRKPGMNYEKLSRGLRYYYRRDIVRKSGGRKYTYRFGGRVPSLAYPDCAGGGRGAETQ
The conditions noted are these: protein: recombinant; tags: N-terminal GST; dsDNA, one strand shown. Put shortly:
as §1

Assay [8] concerns the target T5, ELF3 (Homo sapiens, UniProt P78545 1-371).
T5 sequence: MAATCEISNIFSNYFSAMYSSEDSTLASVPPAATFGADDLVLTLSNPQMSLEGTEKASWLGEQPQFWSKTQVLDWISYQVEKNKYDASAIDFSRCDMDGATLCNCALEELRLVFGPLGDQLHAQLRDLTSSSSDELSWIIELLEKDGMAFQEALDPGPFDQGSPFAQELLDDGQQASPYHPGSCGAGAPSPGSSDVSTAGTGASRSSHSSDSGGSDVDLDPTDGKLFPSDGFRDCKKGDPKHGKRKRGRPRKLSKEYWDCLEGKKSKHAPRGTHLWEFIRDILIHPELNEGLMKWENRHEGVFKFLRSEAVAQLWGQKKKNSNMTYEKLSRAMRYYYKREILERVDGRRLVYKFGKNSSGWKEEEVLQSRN
The conditions noted are these: protein: recombinant; tags: N-terminal GST; dsDNA, one strand shown. Put shortly: as §1

Assay [9] deals with CRX (Homo sapiens, UniProt O43186 1-299). The conditions noted are these: protein: recombinant; tags: N-terminal GST; dsDNA, one strand shown. Put shortly:
as §1

The target in assay [10] is ETV1 (Homo sapiens, UniProt P50549 1-477). The conditions noted are these: protein: recombinant; tags: N-terminal GST; dsDNA, one strand shown. In short, it runs like this: as §1
Chain of ETV1 (P50549 whole entry): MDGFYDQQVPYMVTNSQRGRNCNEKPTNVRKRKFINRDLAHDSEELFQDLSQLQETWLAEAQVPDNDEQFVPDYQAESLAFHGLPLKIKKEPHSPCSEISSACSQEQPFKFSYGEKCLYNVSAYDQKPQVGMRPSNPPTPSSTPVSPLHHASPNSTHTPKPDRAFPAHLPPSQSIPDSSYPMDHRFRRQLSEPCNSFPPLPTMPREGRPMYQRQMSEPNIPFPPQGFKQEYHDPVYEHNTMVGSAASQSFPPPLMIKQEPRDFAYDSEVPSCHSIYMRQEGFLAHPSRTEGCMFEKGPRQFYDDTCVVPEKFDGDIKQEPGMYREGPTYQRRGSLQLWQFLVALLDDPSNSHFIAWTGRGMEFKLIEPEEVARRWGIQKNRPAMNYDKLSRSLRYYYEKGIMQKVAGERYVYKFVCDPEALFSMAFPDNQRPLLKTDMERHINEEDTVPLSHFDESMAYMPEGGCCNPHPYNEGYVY
Assay [11] has as its target T6, ERF (Homo sapiens, UniProt P50548 1-548).
T6 sequence: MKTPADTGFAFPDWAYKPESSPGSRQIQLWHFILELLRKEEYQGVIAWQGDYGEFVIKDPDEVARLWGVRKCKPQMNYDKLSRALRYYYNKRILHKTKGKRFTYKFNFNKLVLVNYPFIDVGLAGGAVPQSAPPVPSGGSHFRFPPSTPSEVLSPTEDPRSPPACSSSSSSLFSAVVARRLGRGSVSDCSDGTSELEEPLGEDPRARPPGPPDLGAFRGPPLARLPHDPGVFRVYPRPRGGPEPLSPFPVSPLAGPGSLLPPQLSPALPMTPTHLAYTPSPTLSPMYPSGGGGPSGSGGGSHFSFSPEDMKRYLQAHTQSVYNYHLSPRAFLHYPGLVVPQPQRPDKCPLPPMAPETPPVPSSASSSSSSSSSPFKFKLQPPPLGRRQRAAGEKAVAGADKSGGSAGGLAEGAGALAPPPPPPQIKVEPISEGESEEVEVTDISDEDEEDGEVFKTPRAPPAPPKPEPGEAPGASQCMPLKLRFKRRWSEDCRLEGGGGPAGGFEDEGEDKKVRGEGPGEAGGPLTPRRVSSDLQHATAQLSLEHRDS
The conditions noted are these: protein: recombinant; tags: N-terminal GST; dsDNA, one strand shown. In short, it runs like this:
as §1

The target in assay [12] is T7, ETV3L (Homo sapiens, UniProt Q6ZN32 1-361).
T7 sequence: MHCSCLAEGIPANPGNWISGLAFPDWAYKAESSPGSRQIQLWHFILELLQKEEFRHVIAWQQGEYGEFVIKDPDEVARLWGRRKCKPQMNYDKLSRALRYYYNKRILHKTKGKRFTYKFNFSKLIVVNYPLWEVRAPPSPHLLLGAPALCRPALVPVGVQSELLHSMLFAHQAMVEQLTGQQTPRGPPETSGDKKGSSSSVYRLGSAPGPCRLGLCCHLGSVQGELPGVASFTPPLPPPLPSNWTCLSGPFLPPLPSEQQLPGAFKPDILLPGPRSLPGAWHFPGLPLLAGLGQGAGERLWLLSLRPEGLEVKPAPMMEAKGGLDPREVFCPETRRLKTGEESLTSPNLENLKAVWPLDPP
The conditions noted are these: protein: recombinant; tags: N-terminal GST; dsDNA, one strand shown. Put shortly:
as §1

The target in assay [13] is T8, ETS2 (Homo sapiens, UniProt P15036 1-469).
T8 sequence: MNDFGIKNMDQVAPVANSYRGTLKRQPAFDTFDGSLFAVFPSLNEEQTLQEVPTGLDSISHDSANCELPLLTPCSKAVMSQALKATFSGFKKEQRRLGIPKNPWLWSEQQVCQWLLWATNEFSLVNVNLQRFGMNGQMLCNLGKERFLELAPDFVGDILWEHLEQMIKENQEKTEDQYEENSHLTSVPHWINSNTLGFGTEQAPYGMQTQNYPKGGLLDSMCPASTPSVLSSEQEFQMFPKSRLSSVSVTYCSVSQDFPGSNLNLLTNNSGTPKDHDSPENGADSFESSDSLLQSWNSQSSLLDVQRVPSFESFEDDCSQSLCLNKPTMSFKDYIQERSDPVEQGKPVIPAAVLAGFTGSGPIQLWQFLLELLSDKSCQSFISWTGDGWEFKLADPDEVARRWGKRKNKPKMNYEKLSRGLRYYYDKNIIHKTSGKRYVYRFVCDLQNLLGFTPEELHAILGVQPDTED
The conditions noted are these: protein: recombinant; tags: N-terminal GST; dsDNA, one strand shown. Put shortly: as §1

The target of assay [14] is T9, SPDEF (Homo sapiens, UniProt O95238 1-335).
T9 sequence: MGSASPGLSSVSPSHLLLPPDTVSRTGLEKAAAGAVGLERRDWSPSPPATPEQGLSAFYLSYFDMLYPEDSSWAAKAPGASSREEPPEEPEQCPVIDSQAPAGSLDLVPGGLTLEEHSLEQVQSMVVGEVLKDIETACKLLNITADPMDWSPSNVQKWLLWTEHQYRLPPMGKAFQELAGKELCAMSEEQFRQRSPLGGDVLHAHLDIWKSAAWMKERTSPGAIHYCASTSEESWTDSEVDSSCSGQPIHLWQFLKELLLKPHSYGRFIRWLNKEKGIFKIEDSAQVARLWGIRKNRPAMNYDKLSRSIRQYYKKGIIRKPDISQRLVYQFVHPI
The conditions noted are these: protein: recombinant; tags: N-terminal GST; dsDNA, one strand shown. Put shortly: as §1

Assay [15] concerns the target T10, ETV7 (Homo sapiens, UniProt Q9Y603 1-341).
T10 sequence: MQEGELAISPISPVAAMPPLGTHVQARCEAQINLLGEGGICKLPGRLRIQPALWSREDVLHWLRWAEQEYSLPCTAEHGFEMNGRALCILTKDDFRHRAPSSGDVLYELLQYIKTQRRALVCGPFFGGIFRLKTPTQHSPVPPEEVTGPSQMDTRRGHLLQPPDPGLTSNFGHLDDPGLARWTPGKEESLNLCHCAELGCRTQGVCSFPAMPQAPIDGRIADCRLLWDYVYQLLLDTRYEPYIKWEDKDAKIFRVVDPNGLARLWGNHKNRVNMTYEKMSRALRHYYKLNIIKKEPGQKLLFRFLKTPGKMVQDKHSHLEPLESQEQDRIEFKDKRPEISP
The conditions noted are these: protein: recombinant; tags: N-terminal GST; dsDNA, one strand shown. In short, it runs like this:
as §1

Assay [16] concerns the target T11, ELF5 (Homo sapiens, UniProt Q9UKW6-2 1-255).
T11 sequence: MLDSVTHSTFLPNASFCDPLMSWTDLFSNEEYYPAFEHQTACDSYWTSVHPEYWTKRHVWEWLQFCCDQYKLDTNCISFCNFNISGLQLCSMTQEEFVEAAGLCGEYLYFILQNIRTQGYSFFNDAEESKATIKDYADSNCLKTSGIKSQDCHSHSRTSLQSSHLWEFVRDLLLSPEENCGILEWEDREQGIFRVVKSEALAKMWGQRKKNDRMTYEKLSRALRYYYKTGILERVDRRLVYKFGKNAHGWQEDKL
The conditions noted are these: protein: recombinant; tags: N-terminal GST; dsDNA, one strand shown. Put shortly: as §1

Assay [17] has as its target T12, ETV3 (Homo sapiens, UniProt P41162-2 1-143).
T12 sequence: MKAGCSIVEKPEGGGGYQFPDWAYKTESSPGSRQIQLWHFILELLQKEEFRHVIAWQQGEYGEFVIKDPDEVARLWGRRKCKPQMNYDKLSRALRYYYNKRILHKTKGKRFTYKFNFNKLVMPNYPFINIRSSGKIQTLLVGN
The conditions noted are these: protein: recombinant; tags: N-terminal GST; dsDNA, one strand shown. Put shortly:
as §1

In assay [18] the target is ETV6 (Homo sapiens, UniProt P41212 1-452). The conditions noted are these: protein: recombinant; tags: N-terminal GST; dsDNA, one strand shown. Put shortly:
as §1

Chain of ELF4 (Q99607 whole entry): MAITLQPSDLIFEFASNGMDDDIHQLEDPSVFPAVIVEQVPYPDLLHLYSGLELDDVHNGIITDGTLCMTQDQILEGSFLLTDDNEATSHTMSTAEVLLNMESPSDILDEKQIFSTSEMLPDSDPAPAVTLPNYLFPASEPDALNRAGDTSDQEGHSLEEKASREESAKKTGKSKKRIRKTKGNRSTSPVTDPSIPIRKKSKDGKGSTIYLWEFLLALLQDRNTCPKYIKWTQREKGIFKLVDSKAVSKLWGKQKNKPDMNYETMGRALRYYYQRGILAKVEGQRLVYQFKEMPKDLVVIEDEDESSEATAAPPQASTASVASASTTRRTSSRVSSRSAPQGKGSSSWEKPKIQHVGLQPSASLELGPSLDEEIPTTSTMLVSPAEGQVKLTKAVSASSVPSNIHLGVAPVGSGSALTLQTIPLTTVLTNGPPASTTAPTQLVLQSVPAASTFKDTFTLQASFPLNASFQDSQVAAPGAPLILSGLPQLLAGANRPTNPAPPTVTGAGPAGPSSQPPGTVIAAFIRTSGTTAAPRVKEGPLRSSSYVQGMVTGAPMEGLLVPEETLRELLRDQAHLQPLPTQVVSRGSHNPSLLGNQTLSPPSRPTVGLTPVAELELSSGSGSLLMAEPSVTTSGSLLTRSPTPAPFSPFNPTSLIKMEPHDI
Chain of HSF1 (Q00613 whole entry): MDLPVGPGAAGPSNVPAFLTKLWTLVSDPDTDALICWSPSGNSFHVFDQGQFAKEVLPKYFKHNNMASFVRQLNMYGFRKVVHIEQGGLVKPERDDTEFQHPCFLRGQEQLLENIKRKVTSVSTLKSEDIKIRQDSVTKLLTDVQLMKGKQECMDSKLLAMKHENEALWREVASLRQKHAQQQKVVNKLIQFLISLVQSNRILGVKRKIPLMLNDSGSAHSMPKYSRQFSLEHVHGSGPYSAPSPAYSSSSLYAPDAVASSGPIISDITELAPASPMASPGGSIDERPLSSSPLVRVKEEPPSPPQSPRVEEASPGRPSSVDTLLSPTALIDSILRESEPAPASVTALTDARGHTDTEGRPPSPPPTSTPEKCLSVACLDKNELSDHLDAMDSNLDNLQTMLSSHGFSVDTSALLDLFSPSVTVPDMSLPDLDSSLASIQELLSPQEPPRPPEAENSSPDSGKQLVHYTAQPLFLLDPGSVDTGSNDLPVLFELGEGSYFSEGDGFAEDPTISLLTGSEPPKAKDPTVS
Chain of ETV6 (P41212 whole entry): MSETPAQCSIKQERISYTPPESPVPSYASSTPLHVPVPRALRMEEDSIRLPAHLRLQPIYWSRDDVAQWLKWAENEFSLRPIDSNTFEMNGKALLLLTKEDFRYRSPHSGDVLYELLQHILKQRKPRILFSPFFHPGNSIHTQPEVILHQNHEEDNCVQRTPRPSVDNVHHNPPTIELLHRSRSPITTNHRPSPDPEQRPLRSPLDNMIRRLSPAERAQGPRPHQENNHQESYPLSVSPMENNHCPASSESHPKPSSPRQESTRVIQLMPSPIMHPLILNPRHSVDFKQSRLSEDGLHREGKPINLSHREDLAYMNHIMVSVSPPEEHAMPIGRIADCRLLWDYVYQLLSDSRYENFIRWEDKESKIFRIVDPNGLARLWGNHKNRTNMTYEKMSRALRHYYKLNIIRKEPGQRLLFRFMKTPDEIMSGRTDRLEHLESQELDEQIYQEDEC
Chain of CRX (O43186 whole entry): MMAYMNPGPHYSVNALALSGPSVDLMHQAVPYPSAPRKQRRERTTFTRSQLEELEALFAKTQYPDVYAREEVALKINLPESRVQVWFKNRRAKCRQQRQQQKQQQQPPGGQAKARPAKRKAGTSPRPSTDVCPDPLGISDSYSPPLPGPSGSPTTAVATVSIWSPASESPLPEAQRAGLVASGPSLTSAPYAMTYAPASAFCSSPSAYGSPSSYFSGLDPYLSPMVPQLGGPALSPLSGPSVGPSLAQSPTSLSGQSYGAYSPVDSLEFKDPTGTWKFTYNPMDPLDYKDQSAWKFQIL

With AATGCG, the binding signal in assay [1] was 1.27 fold enrichment (6-mer frequency, TF over GST control); in assay [2], 1.2 fold enrichment (6-mer frequency, TF over GST control); in [3], 1.13 fold enrichment (6-mer frequency, TF over GST control); in assay [4], 1.22 fold enrichment (6-mer frequency, TF over GST control); in [5], 1.33 fold enrichment (6-mer frequency, TF over GST control); in assay [6], 1.25 fold enrichment (6-mer frequency, TF over GST control). The binding signal in assay [7] was 1.34 fold enrichment (6-mer frequency, TF over GST control); in assay [8] it was 1.43 fold enrichment (6-mer frequency, TF over GST control); in assay [9] it was 1.36 fold enrichment (6-mer frequency, TF over GST control); in [10], 1.3 fold enrichment (6-mer frequency, TF over GST control); in [11] it was 1.18 fold enrichment (6-mer frequency, TF over GST control); in assay [12], 1.36 fold enrichment (6-mer frequency, TF over GST control). The binding signal in [13] was 1.3 fold enrichment (6-mer frequency, TF over GST control); in assay [14], 1.26 fold enrichment (6-mer frequency, TF over GST control); in [15], 1.21 fold enrichment (6-mer frequency, TF over GST control); in assay [16] it was 1.3 fold enrichment (6-mer frequency, TF over GST control); in [17] it was 1.22 fold enrichment (6-mer frequency, TF over GST control); in [18] it was 1.29 fold enrichment (6-mer frequency, TF over GST control).
